Source: the supplement of paper PMC10849652
Targets with a hit are over-represented here; the source holds about 8,800 in all. About 0.5% of all pairs of compound and target were hits.

Legend:
Assay in all cases: log2 fold change, soluble protein after heating vs DMSO (PISA); higher = thermal stabilisation; K562 lysate, 10 uM; active = over 0.2 and 3.5 SD of the protein, either way, in both replicates (recomputed)
vemurafenib = compound: CCCS(=O)(=O)Nc1ccc(F)c(C(=O)c2c[nH]c3ncc(-c4ccc(Cl)cc4)cc23)c1F [vemurafenib]
Method in brief: (§1)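 Log-two fold change in thermal stability relative to solvent controls is reported from duplicates. For each sample, crude K562 extract from dounce-homogenised pellets in PBS pH 7.4 with 1 mM MgCl2, at 1 mg/mL protein, was treated with 10 μM compound for 30 min. Aliquots heated for 3 min across 48°C-58°C were pooled, brought to 0.5% NP-40 at 4°C and cleared at 21,000xg for 90 min. The supernatant was quantified by TMTpro 16plex LC-MS/MS with channel sums equalised.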

[1] = compound: CCCS(=O)(=O)Nc1ccc(F)c(C(=O)c2c[nH]c3ncc(Cl)cc23)c1F
Method in brief: as §1

barasertib = compound: CCN(CCCOc1ccc2c(Nc3cc(CC(=O)Nc4cccc(F)c4)[nH]n3)ncnc2c1)CCOP(=O)(O)O [barasertib]
Method in brief: as §1

[2] = compound: CC[C@@H]1C(=O)N(C)c2cnc(Nc3ccc(C(=O)NC4CCN(C)CC4)cc3OC)nc2N1C1CCCC1
Method in brief: as §1

volasertib = compound: CC[C@@H]1C(=O)N(C)c2cnc(Nc3ccc(C(=O)N[C@H]4CC[C@H](N5CCN(CC6CC6)CC5)CC4)cc3OC)nc2N1C(C)C [volasertib]
Method in brief: as §1

[3] = compound: CCn1c(C(=O)N(C2CC2)C2CC2)cc2c3c(ncn3C)c(Nc3cc(C)n(C)n3)nc21
Method in brief: as §1

[4] = compound: CCn1cc(-c2ccnc3[nH]c(-c4cccc(CN(C)C)c4)cc23)c(-c2ccc(NC(=O)N(C)C)cc2)n1
Method in brief: as §1

[5] = compound: CN1CCC(CNc2ccc3ncc(-c4cccc(OC(F)(F)F)c4)n3n2)CC1
Method in brief: as §1

saracatinib = compound: CN1CCN(CCOc2cc(OC3CCOCC3)c3c(Nc4c(Cl)ccc5c4OCO5)ncnc3c2)CC1 [saracatinib]
Method in brief: as §1

sotrastaurin = compound: CN1CCN(c2nc(C3=C(c4c[nH]c5ccccc45)C(=O)NC3=O)c3ccccc3n2)CC1 [sotrastaurin]
Method in brief: as §1

alvocidib = compound: CN1CC[C@H](c2c(O)cc(O)c3c(=O)cc(-c4ccccc4Cl)oc23)[C@H](O)C1 [alvocidib]
Method in brief: as §1

Tubastatin A = compound: CN1CCc2c(c3ccccc3n2Cc2ccc(C(=O)NO)cc2)C1 [Tubastatin A]
Method in brief: as §1

[6] = compound: CNC(=O)C1=CC=CC=C1NC2=NC(=NC=C2Cl)NC3=C(C=C(C=C3)N4CCOCC4)OC
Method in brief: as §1

defactinib = compound: CNC(=O)c1ccc(Nc2ncc(C(F)(F)F)c(NCc3nccnc3N(C)S(C)(=O)=O)n2)cc1 [defactinib]
Method in brief: as §1

[7] = compound: CNc1nc(-c2ccc3c(N)n[nH]c3c2)cc(N2C[C@@H](C(=O)NC3CCCCC3)CC[C@H]2C)n1
Method in brief: as §1

encorafenib = compound: COC(=O)N[C@@H](C)CNc1nccc(-c2cn(C(C)C)nc2-c2cc(Cl)cc(NS(C)(=O)=O)c2F)n1 [encorafenib]
Method in brief: as §1

[8] = compound: COC(=O)[C@H](CCSC)NC(=O)C1=C(C=C(C=C1)NC[C@H](CS)N)C2=CC=CC=C2
Method in brief: as §1

alisertib = compound: COc1cc(Nc2ncc3c(n2)-c2ccc(Cl)cc2C(c2c(F)cccc2OC)=NC3)ccc1C(=O)O [alisertib]
Method in brief: as §1

[9] = compound: COc1cc2nc(-c3cc(F)ccc3O)nc(N[C@@H]3CNC[C@H]3C(C)(C)O)c2cc1OC
Method in brief: as §1

gefitinib = compound: COc1cc2ncnc(Nc3ccc(F)c(Cl)c3)c2cc1OCCCN1CCOCC1 [gefitinib]
Method in brief: as §1

Measured: log2 fold change

TPX2 (UniProt Q9ULW0)
UniProt Q9ULW0, sequence (Q9ULW0 whole entry, looked up): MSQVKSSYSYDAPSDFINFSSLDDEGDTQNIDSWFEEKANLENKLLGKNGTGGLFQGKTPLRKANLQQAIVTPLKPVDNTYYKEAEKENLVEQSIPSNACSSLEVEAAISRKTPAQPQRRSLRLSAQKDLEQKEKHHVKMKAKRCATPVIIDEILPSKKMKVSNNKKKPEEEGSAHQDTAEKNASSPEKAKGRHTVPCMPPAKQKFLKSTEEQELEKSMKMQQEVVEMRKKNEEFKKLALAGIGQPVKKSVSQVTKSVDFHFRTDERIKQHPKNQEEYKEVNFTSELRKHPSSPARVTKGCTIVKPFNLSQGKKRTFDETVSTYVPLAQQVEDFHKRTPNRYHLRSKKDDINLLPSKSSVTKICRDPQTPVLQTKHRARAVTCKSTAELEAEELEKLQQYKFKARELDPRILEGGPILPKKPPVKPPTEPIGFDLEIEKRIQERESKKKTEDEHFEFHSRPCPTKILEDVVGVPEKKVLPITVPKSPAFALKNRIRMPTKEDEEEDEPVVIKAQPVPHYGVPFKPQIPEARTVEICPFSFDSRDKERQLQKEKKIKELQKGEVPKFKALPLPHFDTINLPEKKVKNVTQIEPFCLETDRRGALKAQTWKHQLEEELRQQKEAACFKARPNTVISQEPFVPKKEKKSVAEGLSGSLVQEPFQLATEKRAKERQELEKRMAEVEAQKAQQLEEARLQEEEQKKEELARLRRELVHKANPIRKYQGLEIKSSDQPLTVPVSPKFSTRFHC
active: [8] -0.215
inactive: vemurafenib -0.006 | [1] -0.013 | barasertib -0.036 | [2] 0.093 | volasertib 0.012 | [3] -0.035 | [4] 0.04 | [5] -0.007 | saracatinib 0.03 | sotrastaurin -0.016 | alvocidib -0.002 | Tubastatin A -0.129 | [6] 0.014 | defactinib 0.01 | [7] 0.045 | encorafenib 0.041 | alisertib 0.043 | [9] -0.027 | gefitinib 0.012

TRIM33 isoform 2 (UniProt Q9UPN9)
inactive: vemurafenib -0.018 | [1] -0.003 | barasertib 0.009 | [2] -0.008 | volasertib -0.039 | [3] 0.023 | [4] -0.132 | [5] 0.05 | saracatinib 0.027 | sotrastaurin 0.043 | alvocidib -0.029 | Tubastatin A -0.131 | [6] 0.016 | defactinib -0.001 | [7] -0.006 | encorafenib 0.006 | [8] 0.052 | alisertib -0.003 | [9] 0.046 | gefitinib 0.005

TERF2IP (UniProt Q9NYB0)
UniProt Q9NYB0, sequence (Q9NYB0 whole entry, looked up): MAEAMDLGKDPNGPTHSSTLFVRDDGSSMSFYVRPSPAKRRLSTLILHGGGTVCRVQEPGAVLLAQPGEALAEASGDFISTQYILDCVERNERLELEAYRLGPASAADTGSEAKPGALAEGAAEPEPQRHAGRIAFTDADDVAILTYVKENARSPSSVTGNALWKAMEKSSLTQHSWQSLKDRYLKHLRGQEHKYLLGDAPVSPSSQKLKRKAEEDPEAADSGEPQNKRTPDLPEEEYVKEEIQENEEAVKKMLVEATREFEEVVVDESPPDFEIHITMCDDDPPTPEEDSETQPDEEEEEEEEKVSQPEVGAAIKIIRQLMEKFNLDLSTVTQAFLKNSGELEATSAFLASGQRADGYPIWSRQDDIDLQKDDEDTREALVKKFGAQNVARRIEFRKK
active: [4] 0.269
inactive: vemurafenib -0.009 | [1] -0.003 | barasertib -0.006 | [2] 0.075 | volasertib 0.022 | [3] -0.015 | [5] -0.152 | saracatinib -0.003 | sotrastaurin 0.008 | alvocidib 0.087 | Tubastatin A 0.014 | [6] 0.009 | defactinib -0.008 | [7] 0.019 | encorafenib 0 | [8] -0.038 | alisertib -0.015 | [9] 0.011 | gefitinib -0.003

TPM3 (UniProt P06753)
UniProt P06753, sequence (P06753 whole entry, looked up): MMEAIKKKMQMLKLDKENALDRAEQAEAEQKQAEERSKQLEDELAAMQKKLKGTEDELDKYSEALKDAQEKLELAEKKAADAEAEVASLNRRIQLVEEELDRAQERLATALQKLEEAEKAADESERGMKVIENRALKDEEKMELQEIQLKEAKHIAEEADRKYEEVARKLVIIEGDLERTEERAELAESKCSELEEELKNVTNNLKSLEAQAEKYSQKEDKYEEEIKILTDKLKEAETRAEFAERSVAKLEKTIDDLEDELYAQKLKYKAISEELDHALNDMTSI
inactive: vemurafenib -0.008 | [1] 0.009 | barasertib -0.02 | [2] 0.043 | volasertib 0.021 | [3] 0.013 | [4] 0.182 | [5] -0.062 | saracatinib -0.011 | sotrastaurin -0.031 | alvocidib 0.048 | Tubastatin A 0.049 | [6] -0.015 | defactinib 0.044 | [7] -0.003 | encorafenib -0.048 | [8] -0.02 | alisertib -0.007 | [9] 0 | gefitinib 0.008

UBE2D1 (UniProt P51668)
UniProt P51668, sequence (P51668 whole entry, looked up): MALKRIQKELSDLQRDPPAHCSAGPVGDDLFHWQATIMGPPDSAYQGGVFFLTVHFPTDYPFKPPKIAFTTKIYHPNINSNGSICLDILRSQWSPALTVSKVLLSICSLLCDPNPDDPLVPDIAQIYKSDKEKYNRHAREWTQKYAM
inactive: vemurafenib -0.013 | [1] 0.022 | barasertib 0.014 | [2] 0.012 | volasertib -0.046 | [3] 0.089 | [4] 0.007 | [5] -0.025 | saracatinib 0.043 | sotrastaurin -0.021 | alvocidib 0.003 | Tubastatin A -0.045 | [6] 0.06 | defactinib 0.028 | [7] -0.027 | encorafenib -0.025 | [8] -0.042 | alisertib 0.028 | [9] -0.036 | gefitinib 0.106

TTC38 (UniProt Q5R3I4)
inactive: vemurafenib 0.035 | [1] 0.03 | barasertib 0.102 | [2] 0.004 | volasertib -0.001 | [3] -0.047 | [4] 0.189 | [5] -0.181 | saracatinib -0.026 | sotrastaurin -0.027 | alvocidib 0.121 | Tubastatin A -0.013 | [6] 0.004 | defactinib 0.001 | [7] 0.034 | encorafenib -0.045 | [8] 0.013 | alisertib -0.046 | [9] -0.018 | gefitinib -0.069

TUBE1 (UniProt Q9UJT0)
UniProt Q9UJT0, sequence (Q9UJT0 whole entry, looked up): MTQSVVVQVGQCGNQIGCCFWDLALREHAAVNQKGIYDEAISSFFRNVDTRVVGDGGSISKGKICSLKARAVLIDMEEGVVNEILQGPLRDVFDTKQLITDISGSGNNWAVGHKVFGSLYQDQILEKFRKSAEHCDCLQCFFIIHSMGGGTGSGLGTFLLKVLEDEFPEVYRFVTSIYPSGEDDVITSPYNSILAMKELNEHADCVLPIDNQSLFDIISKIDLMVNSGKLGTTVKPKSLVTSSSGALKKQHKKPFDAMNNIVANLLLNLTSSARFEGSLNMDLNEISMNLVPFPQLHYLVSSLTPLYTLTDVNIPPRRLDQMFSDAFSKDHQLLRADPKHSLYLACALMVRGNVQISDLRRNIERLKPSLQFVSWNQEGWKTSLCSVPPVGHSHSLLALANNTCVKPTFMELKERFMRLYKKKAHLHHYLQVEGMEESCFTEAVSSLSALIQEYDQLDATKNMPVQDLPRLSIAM
inactive: vemurafenib 0.036 | [1] 0.012 | barasertib 0.03 | [2] 0.112 | volasertib -0.005 | [3] 0.028 | [4] 0.257 | [5] -0.082 | saracatinib 0.089 | sotrastaurin 0.043 | alvocidib 0.06 | Tubastatin A -0.001 | [6] 0.062 | defactinib 0.107 | [7] -0.027 | encorafenib 0.036 | [8] -0.108 | alisertib 0.052 | [9] -0.009 | gefitinib -0.005

TEX30 (UniProt Q5JUR7)
UniProt Q5JUR7, sequence (Q5JUR7 whole entry, looked up): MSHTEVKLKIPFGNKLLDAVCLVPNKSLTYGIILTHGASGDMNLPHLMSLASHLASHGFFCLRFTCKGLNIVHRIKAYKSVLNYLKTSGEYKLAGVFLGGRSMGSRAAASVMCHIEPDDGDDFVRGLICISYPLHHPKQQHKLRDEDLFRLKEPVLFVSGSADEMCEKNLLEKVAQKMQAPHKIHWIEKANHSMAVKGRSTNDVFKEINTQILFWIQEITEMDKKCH
inactive: vemurafenib 0.008 | [1] 0.033 | barasertib 0.109 | [2] -0.077 | volasertib -0.051 | [3] 0.005 | [4] -0.301 | [5] 0.088 | saracatinib -0.011 | sotrastaurin -0.023 | alvocidib -0.021 | Tubastatin A -0.066 | [6] 0.066 | defactinib -0.097 | [7] 0.07 | encorafenib 0.047 | [8] 0.007 | alisertib 0.101 | [9] 0.041 | gefitinib 0.058

UBE4A isoform 2 (UniProt Q14139)
UniProt Q14139, sequence (Q14139 whole entry, looked up): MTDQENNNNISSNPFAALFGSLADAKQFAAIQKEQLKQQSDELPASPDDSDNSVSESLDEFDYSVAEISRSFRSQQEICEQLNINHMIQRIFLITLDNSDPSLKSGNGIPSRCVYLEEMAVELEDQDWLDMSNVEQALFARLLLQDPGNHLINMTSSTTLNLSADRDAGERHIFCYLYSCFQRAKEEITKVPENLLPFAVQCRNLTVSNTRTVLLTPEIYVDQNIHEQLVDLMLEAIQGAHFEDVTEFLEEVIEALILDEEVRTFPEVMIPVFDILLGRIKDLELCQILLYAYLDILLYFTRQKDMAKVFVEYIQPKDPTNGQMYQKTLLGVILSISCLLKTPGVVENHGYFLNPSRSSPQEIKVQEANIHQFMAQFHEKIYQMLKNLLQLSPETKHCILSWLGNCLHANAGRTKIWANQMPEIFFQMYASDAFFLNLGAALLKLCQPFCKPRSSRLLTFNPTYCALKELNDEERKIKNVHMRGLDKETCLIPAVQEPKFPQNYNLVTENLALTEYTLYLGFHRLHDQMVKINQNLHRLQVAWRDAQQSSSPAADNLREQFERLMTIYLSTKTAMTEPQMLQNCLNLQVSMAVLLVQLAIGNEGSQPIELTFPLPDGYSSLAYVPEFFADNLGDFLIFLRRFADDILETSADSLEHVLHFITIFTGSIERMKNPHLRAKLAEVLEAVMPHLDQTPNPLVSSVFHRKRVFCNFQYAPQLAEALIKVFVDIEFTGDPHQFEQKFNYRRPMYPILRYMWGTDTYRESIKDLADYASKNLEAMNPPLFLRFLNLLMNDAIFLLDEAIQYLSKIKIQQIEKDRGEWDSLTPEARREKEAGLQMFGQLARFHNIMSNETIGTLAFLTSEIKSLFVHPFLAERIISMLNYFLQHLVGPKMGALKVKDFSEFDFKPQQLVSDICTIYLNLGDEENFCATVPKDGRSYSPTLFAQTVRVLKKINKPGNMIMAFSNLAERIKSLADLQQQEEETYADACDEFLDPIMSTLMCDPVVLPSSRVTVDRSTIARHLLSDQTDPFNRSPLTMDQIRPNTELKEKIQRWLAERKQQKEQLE
inactive: vemurafenib -0.008 | [1] -0.001 | barasertib -0.009 | [2] 0.003 | volasertib -0.053 | [3] 0.031 | [4] -0.03 | [5] -0.081 | saracatinib 0.011 | sotrastaurin 0.025 | alvocidib 0 | Tubastatin A -0.087 | [6] 0.029 | defactinib 0.011 | [7] -0.073 | encorafenib 0.018 | [8] -0.102 | alisertib 0.018 | [9] 0.013 | gefitinib -0.041

TXNRD2 (UniProt Q9NNW7)
UniProt Q9NNW7, sequence (Q9NNW7 whole entry, looked up): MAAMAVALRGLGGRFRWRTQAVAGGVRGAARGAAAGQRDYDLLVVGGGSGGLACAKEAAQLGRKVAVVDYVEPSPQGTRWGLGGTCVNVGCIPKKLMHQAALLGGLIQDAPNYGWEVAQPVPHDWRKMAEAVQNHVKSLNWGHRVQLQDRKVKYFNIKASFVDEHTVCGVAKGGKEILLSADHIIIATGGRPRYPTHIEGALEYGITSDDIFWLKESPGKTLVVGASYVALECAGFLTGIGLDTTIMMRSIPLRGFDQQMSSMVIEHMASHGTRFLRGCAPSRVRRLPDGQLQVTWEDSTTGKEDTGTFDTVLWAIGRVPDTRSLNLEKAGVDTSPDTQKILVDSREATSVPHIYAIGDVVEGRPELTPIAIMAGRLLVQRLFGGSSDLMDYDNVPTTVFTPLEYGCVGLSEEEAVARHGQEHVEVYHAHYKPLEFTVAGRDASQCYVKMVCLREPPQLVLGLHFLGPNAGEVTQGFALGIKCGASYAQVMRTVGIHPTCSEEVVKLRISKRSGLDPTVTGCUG
inactive: vemurafenib -0.004 | [1] 0.036 | barasertib -0.047 | [2] 0.023 | volasertib -0.005 | [3] -0.008 | [4] -0.031 | [5] 0.082 | saracatinib 0 | sotrastaurin -0.021 | alvocidib -0.006 | Tubastatin A 0.021 | [6] 0.018 | defactinib 0.015 | [7] 0.007 | encorafenib 0.039 | [8] -0.034 | alisertib 0 | [9] 0.008 | gefitinib -0.064

TBRG4 (UniProt Q969Z0)
inactive: vemurafenib -0.016 | [1] 0.008 | barasertib 0.051 | [2] -0.075 | volasertib -0.079 | [3] 0.048 | [4] 0.052 | [5] -0.128 | saracatinib 0.026 | sotrastaurin 0.013 | alvocidib 0.017 | Tubastatin A -0.089 | [6] 0.007 | defactinib 0.071 | [7] -0.018 | encorafenib 0.01 | [8] -0.013 | alisertib 0.037 | [9] -0.008 | gefitinib -0.015

TRIM11 (UniProt Q96F44)
UniProt Q96F44, sequence (Q96F44 whole entry, looked up): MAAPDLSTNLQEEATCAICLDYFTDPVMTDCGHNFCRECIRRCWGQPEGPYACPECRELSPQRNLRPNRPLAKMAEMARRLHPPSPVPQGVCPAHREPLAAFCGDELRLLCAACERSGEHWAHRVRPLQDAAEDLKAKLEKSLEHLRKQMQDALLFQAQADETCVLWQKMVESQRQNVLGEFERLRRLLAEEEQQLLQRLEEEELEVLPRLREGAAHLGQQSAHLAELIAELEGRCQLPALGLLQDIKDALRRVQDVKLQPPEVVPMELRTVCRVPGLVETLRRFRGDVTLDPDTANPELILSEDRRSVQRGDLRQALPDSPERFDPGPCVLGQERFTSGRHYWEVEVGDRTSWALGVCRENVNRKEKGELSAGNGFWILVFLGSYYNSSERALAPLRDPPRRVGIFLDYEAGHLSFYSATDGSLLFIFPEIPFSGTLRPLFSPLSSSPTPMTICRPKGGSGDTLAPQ
inactive: vemurafenib -0.049 | [1] -0.018 | barasertib -0.034 | [2] -0.001 | volasertib -0.043 | [3] 0.022 | [4] 0.024 | [5] 0.009 | saracatinib 0.024 | sotrastaurin -0.009 | alvocidib -0.015 | Tubastatin A -0.021 | [6] 0.037 | defactinib 0.016 | [7] -0.007 | encorafenib 0.029 | [8] 0.053 | alisertib -0.026 | [9] -0.055 | gefitinib 0.004

TRIM33 (UniProt H0Y612)
inactive: vemurafenib 0.012 | [1] 0.007 | barasertib 0.087 | [2] 0.018 | volasertib 0.012 | [3] 0.093 | [4] -0.017 | [5] 0.051 | saracatinib -0.078 | sotrastaurin 0.006 | alvocidib -0.081 | Tubastatin A -0.034 | [6] 0.119 | defactinib -0.007 | [7] 0.075 | encorafenib 0.014 | [8] 0.122 | alisertib -0.006 | [9] 0.09 | gefitinib -0.102

TUBA1B (UniProt P68363)
inactive: vemurafenib 0.009 | [1] 0 | barasertib 0.013 | [2] -0.02 | volasertib -0.046 | [3] 0.013 | [4] -0.008 | [5] -0.011 | saracatinib 0.003 | sotrastaurin 0.017 | alvocidib -0.027 | Tubastatin A -0.056 | [6] 0.019 | defactinib -0.03 | [7] 0.003 | encorafenib -0.004 | [8] 0.085 | alisertib 0.026 | [9] -0.004 | gefitinib 0.013

TRIP13 (UniProt Q15645)
inactive: vemurafenib -0.036 | [1] 0 | barasertib 0.033 | [2] -0.083 | volasertib -0.089 | [3] 0.034 | [4] 0.003 | [5] -0.019 | saracatinib 0.008 | sotrastaurin 0.05 | alvocidib 0.018 | Tubastatin A -0.159 | [6] 0.014 | defactinib 0.07 | [7] -0.049 | encorafenib 0.03 | [8] 0.114 | alisertib 0 | [9] 0.014 | gefitinib -0.036

UGDH (UniProt O60701)
UniProt O60701, sequence (O60701 whole entry, looked up): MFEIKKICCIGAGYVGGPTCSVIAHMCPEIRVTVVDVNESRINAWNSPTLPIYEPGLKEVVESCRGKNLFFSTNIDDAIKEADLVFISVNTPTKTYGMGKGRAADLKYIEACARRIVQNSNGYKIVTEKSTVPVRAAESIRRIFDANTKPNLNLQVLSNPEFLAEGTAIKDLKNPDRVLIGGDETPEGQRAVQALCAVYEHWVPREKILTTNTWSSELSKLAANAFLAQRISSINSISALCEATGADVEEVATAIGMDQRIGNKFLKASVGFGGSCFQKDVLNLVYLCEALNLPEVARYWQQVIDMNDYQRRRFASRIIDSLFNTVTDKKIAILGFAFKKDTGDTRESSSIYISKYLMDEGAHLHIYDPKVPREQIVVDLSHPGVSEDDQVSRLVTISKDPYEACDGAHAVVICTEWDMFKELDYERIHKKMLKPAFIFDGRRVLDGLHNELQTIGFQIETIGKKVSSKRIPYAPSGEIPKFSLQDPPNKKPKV
inactive: vemurafenib 0.008 | [1] 0.017 | barasertib -0.003 | [2] -0.062 | volasertib -0.045 | [3] 0.011 | [4] -0.028 | [5] -0.021 | saracatinib 0.187 | sotrastaurin 0.003 | alvocidib 0.023 | Tubastatin A -0.151 | [6] 0.015 | defactinib 0.071 | [7] -0.132 | encorafenib 0.047 | [8] 0.037 | alisertib -0.025 | [9] -0.004 | gefitinib -0.042
